# Bioassay records: PubChem, National Center for Advancing Translational Sciences (NCATS)
# Rows were chosen to be rich in hits. Some 10% of all compounds tested hit in one or more screens of this group.
# JMJD2A Tudor: inhibitors of human JMJD2A Tudor domain; AlphaScreen JMJD2A-Tudor / H3K4me3 peptide binding; O75164; Potency, µM (doses to about 114 µM), actives largely listed as inhibitors; actives 4.4% (n = 390,000); note: nearly all actives have a fitted effect of over 50% in size
# CtBP-E1A blk: CtBP/E1A binding inhibition. AlphaScreen GST-E1A/His-CtBP binding, 1536-well; hits give low values. AID 651724. actives 0.49% (n = 340,000). activity change, % (no concentration beside the values); in the data active = activity change below about -65%; inconclusive = mostly about -30% to -63%
#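 AlphaScreen with 125 nM GST-E1A and 125 nM His-CtBP (5X stocks) in Tris pH 8.0, 300 mM NaCl, BSA, Tween 20, TCEP. Compounds preincubated 2 h at 37 deg C, then glutathione donor/nickel acceptor beads added for 1 h at 37 deg C in dark.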
# HP1b chromo inh: blocks HP1-beta chromodomain binding to methylated histone tails; actives 0.56% (n = 390,000); AID 540317; P83916; AlphaScreen HP1-beta / biotin-H3K9me3 peptide binding; Potency, µM (doses to about 114 µM), actives largely listed as inhibitors; note: nearly all actives have a fitted effect of over 70% in size
#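 Compound inhibition of the preformed complex between 50 nM HP1-beta and 50 nM biotinylated H3K9me3 peptide was read by AlphaScreen. Buffer was PBS pH 7.4 with 0.01% Tween-20. Incubations ran 30 min at room temperature, with 10 ug/mL donor/acceptor beads.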
# Six1-Eya2 inh: inhibitors of human Six1/Eya2 interaction | activity change, % (no concentration beside the values) | AlphaScreen GST-Six1/His-Eya2 binding, biochemical; hits give low values | Q15475+O00167 | AID 651725 | actives 0.56% (n = 360,000); in the data active = activity change below about -65%; inconclusive = mostly about -30% to -63%
#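 Six1/Eya2 binding was read as AlphaScreen signal after compounds were pinned into GST-Six1 plus His-tagged Eya2 (5X stock 250/500 nM) in pH 8.0 Tris/NaCl/TCEP buffer, beads added, then incubated 1 h, 37 C, dark.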
# G9a inh-1: inhibitors of human histone lysine methyltransferase G9a. Q96KQ7. G9a H3K9 monomethylation, AlphaScreen, 2 h. Potency, µM (series often up to 102 µM), hits mostly inhibitors. actives 8.8% (n = 350,000). AID 504332; note: nearly all actives have a fitted effect of over 75% in size
#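 AlphaScreen detection with an anti-monomethyl H3K9 antibody quantified product after a 2 h room-temperature reaction containing 500 nM biotinylated H3K9 peptide, 20 µM SAM and 20 nM enzyme, which had been preincubated 15 min with compound.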
# BAZ2B block: blocks human BAZ2B. Q9UIF8. AlphaScreen BAZ2B-H3K14Ac peptide displacement. Potency, µM (highest dose often 114 µM), actives largely listed as inhibitors. actives 4.4% (n = 360,000). AID 504333; note: nearly all actives have a fitted effect of over 60% in size
#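 AlphaScreen displacement of biotin-H3(5-23)K14Ac peptide (50 nM final) from BAZ2B (50 nM final) in PBS pH 7.4, 0.01% Tween-20; complex preformed 30 min RT, then compounds (top 110 uM) 30 min RT, beads 20 min dark.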
# JMJD2E inh-1: inhibitors of human JMJD2E demethylase, 8HQ series round 1; actives 89% (n = 130); JMJD2E demethylase, FDH-coupled NADH fluorescence; shares compounds with BAZ2B block; Potency, µM (top dose mostly 57 µM), actives largely listed as inhibitors
# JMJD2E inh-2: JMJD2E (human) demethylase inhibition, confirmation | shares compounds with JMJD2A Tudor | AID 2677 | Potency, µM (doses to about 56.8 µM), usual class: inhibitors | Recombinant JMJD2E, FDH-coupled NADH fluorescence (FDH is formaldehyde dehydrogenase) | actives 93% (n = 140)
# FDH counter: blocks Pseudomonas putida formaldehyde dehydrogenase, flagging JMJD2E artifacts; shares compounds with JMJD2A Tudor; AID 2680; Potency, µM (series often up to 56.7 µM), actives largely listed as inhibitors; FDH enzyme assay, NADH fluorescence kinetic; actives 10% (n = 140)
# JMJD2E MS inh: inhibitors of human JMJD2E demethylase; shares compounds with JMJD2A Tudor; recombinant JMJD2E demethylation, MALDI-TOF-MS; Potency, µM, hits mostly inhibitors; actives 90% (n = 45);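 active = compounds whose IC50 for blocking JMJD2E demethylation is below 100 µM; inconclusive = dose dependent effect but IC50 above 100 µM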
# G9a inh-2: inhibits human G9a histone lysine methyltransferase, hit confirmation | shares compounds with JMJD2A Tudor | G9a H3K9 monomethylation, AlphaScreen, 2 h | Potency, µM, actives largely listed as inhibitors | actives 89% (n = 370) | AID 588344; note: nearly all actives have a fitted effect of over 65% in size
# A number is an active result; - = inactive; ? = inconclusive; . = no result shown; [ ] = dose if it differs, or a comment. Unless noted, calls come from the whole dose curve; as a rule, active = well fitted curve in the direction sought with a large enough effect; inconclusive = small, poorly fitted or top-dose-only effect, or another doubt; inactive = no such curve, though single readings can be large; an effect the other way counts as inactive or inconclusive.
SMILES,JMJD2A Tudor,CtBP-E1A blk,HP1b chromo inh,Six1-Eya2 inh,G9a inh-1,BAZ2B block,G9a inh-2,others
CCN(CC)c1ccc(NC(=O)COC(=O)Cc2ccsc2)cc1,50µM,-,?,?,2.8µM,45µM,6.3,
Oc1cc(-c2ccncc2)cc2cccnc12,45µM,.,-,.,-[12.7 µM],2.8µM,.,JMJD2E inh-1=32µM;JMJD2E inh-2=16µM;FDH counter=-;JMJD2E MS inh=23
CC(C)c1ccc(NS(=O)(=O)c2ccc3[nH]cc(C(=O)N4CCCC4)c(=O)c3c2)cc1,?,.,-,.,?,.,.,
Cc1cc(O)c(C(c2ccccc2)N2CCC(C)CC2)c(=O)n1Cc1ccco1 (stereo not given),-,.,-,.,?,-,.,
COc1cccc(NC(=O)C2CC(=O)n3cnnc3S2)c1 (stereo not given),18µM,-,-,-,0.63µM,?,0.18,
O=C(CSc1cccc2cccnc12)N1CCCC1,?,-91,?,-93,?,-,.,JMJD2E inh-2=32µM;FDH counter=11µM
OCc1cn(Cc2ccc(O)c3ncccc23)cn1,.,.,.,.,-[12.7 µM],1µM,.,JMJD2E inh-1=11µM;JMJD2E inh-2=11µM;FDH counter=-
CC(C)(C)C(=O)NC(=S)Nc1ccccc1C(=O)Nc1ccccc1,-,-,-,-,-[0.501 µM],-,.,
Oc1ccc(COc2cccc3ccccc23)c2cccnc12,.,.,.,.,?,56µM,.,JMJD2E inh-1=10µM;JMJD2E inh-2=10µM;FDH counter=-
OB(O)c1csc2ccccc12,-,.,-,.,.,.,.,
COc1cccc(CNC(=O)c2nnc(Cc3ccc(Cl)cc3)o2)c1,-,.,-,.,-,-,.,
Cc1ccc(NC(=O)CNc2ccc(OC(C)C)cc2)cc1,?,-,-,-,0.79µM,50µM,7.9,
Cn1c(SCC(=O)Nc2ccc3c(c2)oc2ccccc23)nnc1-c1ccccc1,?,-,-,-,2µM,-,7.1,
Oc1ccc(CNCc2ccccc2F)c2cccnc12,25µM,.,.,.,.,.,.,JMJD2E inh-1=6.5µM;JMJD2E inh-2=?;FDH counter=-;JMJD2E MS inh=21
COc1ccccc1CNC(=O)Cn1ncc2c(C)n(Cc3ccccc3Cl)c(C)c2c1=O,-,.,-,.,-,-,.,
O=C(CN1CCN(c2ccc(F)cc2)CC1)N1CCC(Cc2ccccc2)CC1,11µM,-,?,-,?,35µM,16,
O=C(O)c1cc(Br)c(O)c2ncccc12,.,.,.,.,.,.,.,JMJD2E inh-1=0.0073µM;JMJD2E inh-2=?;FDH counter=-
CC(C)OC(=O)c1cccnc1SCC(=O)Nc1ccc(C(F)(F)F)cc1Cl,-,.,-,.,-,-,.,
CN1CCC(N(C)CC(=O)Nc2cccc(Oc3ccccc3)c2)CC1,6.3µM,-,-,-,?,50µM,?,
Cc1ccc(C(=O)CSc2nc(N)cc(=O)[nH]2)cc1C,-,-,-,-,-,-,.,
Cc1nnc(Nc2ccccc2)n(N)c1=O,?,-,-,-,-,-,.,
COc1ccc(-c2nnc(SCC(=O)NC(=O)Cc3ccccc3)n2C)cc1,-,-,-,-,?,-,?,
COc1cccc(CN2CCNC(=O)C2CC(=O)NCc2cn3ccccc3n2)c1OC (stereo not given),-,-,-,-,?,-,.,
NS(=O)(=O)c1ccc(NC(=S)NC(=O)/C=C/c2ccco2)cc1,-,-,-,-,?,?,.,
CCOC(=O)[C@]12CCC=C1N(Cc1cccc3ccccc13)C(=O)[C@H](CC(=O)NCCCN1CCCC1=O)C2,.,-,.,-,.,.,.,
O=C(Sc1nnnn1C1CCCCC1)c1cccs1,.,.,.,.,?,?,0.71,
